Values joined by “and” are separate entries in the source; they are usually repeats but may differ in a detail not shown here. Equal entries are not always repeated. Results filed as inconclusive are left out. Active and inactive are the calls of the source. Unless noted, calls follow the shape of the dose curve; as a rule, active = well fitted curve in the direction sought with a large enough effect in the repeat runs; inconclusive = weak or mixed curves; inactive = no such curve, though single readings can be large; an effect the other way counts as inactive or inconclusive.
Key:
[1] = qHTS assay for small molecules that induce genotoxicity in human embryonic kidney cells expressing luciferase-tagged ATAD5 (AID 651632); also: nearly all actives have a fitted effect of over 15% in size
Summary of the method: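 ATAD5-luc HEK293T, 2,000 cells/well; cpd or DMSO pin-transferred; 16 hr, 37C/5% CO2; Amplite 30 min RT; luminescence.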

[2] = qHTS assay for small molecule disruptors of the mitochondrial membrane potential - cell viability (AID 720634; calls by dose curve;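 also: human HepG2 liver cancer cells; nearly all actives have a fitted effect of over 20% in size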)
Summary of the method: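 Cells: HepG2, 2,000/well, attached overnight. Compound 1 hr, 37 C/5% CO2. +m-MPI dye, +CellTiter-Glo 30 min RT. Readout: luminescence (ATP).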

[3] = qHTS assay to test for compound auto fluorescence at 535 nm (green) in HepG2 cells (AID 720675)
[4] = qHTS assay to test for compound auto fluorescence at 460 nm (blue) in HEK293 cells (AID 720678)
Summary of the method: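 HEK293 cells (2,000/well, medium with 10% dialyzed FBS) attached 4-5 hr, then exposed to compound overnight at 37C, 5% CO2. Blue fluorescence read at 405/460 nm, with triamterene as reference fluorophore.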

[5] = qHTS assay to test for compound auto fluorescence at 590 nm (red) in HEK293 cells (AID 720679)
Summary of the method: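 HEK293 cells (2,000/well, 10% dialyzed FBS) attached 4-5 hr, then dosed with compound or DMSO and incubated overnight at 37C, 5% CO2. Red fluorescence read at 540/590 nm, Rose Bengal sodium as reference fluorophore.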

[6] = qHTS assay to test for compound auto fluorescence at 535 nm (green) in HEK293 cells (AID 720680)
[7] = qHTS assay to test for compound auto fluorescence at 460 nm (blue) in HEK293 cell free culture (AID 720681)
Summary of the method: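 Blue fluorescence (Ex 405/Em 460 nm, triamterene-equivalent) was read immediately after pin transfer of compound or DMSO into medium (DMEM, 10% FBS) without cells.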

[8] = qHTS assay to test for compound auto fluorescence at 535 nm (green) in HEK293 cell free culture (AID 720682)
Summary of the method: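 Measurement is a direct plate read of green fluorescence (485 nm in, 535 nm out) after compound addition to serum-supplemented DMEM lacking cells, with fluorescein used to express intensities.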

[9] = qHTS assay to test for compound auto fluorescence at 590 nm (red) in HEK293 cell free culture (AID 720683)
Summary of the method: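 Red-channel autofluorescence of compounds in culture medium (DMEM, 10% FBS), no cells, measured at 540/590 nm. Rose Bengal sodium is the reference fluorophore for equivalence.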

[10] = qHTS assay to test for compound auto fluorescence at 590 nm (red) in HepG2 cell free culture (AID 720684)
Summary of the method: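 Steps: dispense MEM/10% FBS medium, no cells; pin compound or DMSO vehicle; read red channel, Ex/Em 540/590 nm. Output given as Rose Bengal sodium equivalents.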

[11] = qHTS assay to test for compound auto fluorescence at 460 nm (blue) in HepG2 cell free culture (AID 720685)
Summary of the method: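 Compound (23 nL) or DMSO pinned into cell-free MEM with 10% FBS; blue fluorescence read at 405/460 nm excitation/emission, expressed as auto-fluorescence equivalency to triamterene.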

[12] = qHTS assay to test for compound auto fluorescence at 535 nm (green) in HepG2 cell free culture (AID 720686)
[13] = molecular target: Glucocorticoid receptor (Homo sapiens) (UniProt P04150); experiment: qHTS assay to identify small molecule antagonists of the glucocorticoid receptor (GR) signaling pathway (AID 720692; active = well fitted inhibition curve with a large enough effect in the signal ratio in the repeat runs, not every such curve was filed as active; the % refers to the signal ratio; also: potency is read from the fitted curve at half-maximal effect)
Summary of the method: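 HeLa GR-bla cells; cmpd + dex 5 nM final, 18 h 37 C; LiveBLAzer B/G FRET substrate 2 h RT; fluorescence intensity read. Antagonist mode, qHTS.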

[14] = qHTS assay for small molecules that induce genotoxicity in human embryonic kidney cells expressing luciferase-tagged ATAD5 - cell viability (AID 651634; calls by dose curve; also: nearly all actives have a fitted effect of over 25% in size; also: potency is read from the fitted curve at half-maximal effect)
Summary of the method: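 Fluorescence from CellTiter-Fluor, reporting protease activity within live cells, served as the viability read-out. HEK293T cells carrying luciferase-tagged ATAD5 had been treated with compound for 15.5 hr at 37C.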

[15] = qHTS assay to test for compound auto fluorescence at 590 nm (red) in HepG2 cells (AID 720674)
Summary of the method: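 1 hr compound incubation on HepG2 cells, 37 C, 5% CO2; plate read ex 540 nm / em 590 nm; intensities reported as Rose Bengal sodium equivalents.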

[16] = qHTS assay to test for compound auto fluorescence at 460 nm (blue) in HepG2 cells (AID 720687)
Summary of the method: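 Blue-channel autofluorescence (Ex/Em 405/460 nm, triamterene-equivalent) was measured after 1 hr compound exposure at 37 C, 5% CO2. Cells were HepG2, plated overnight at 37 C in MEM plus 10% FBS.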

[17] = molecular target: Glucocorticoid receptor (Homo sapiens) (UniProt P04150); experiment: qHTS assay to identify small molecule agonists of the glucocorticoid receptor (GR) signaling pathway (AID 720691; active = well fitted activation curve with a large enough effect in the signal ratio in the repeat runs, not every such curve was filed as active; the % refers to the signal ratio); settings: GR-bla HeLa, beta-lactamase reporter ratio, 18 h; activation: at 62.4 µM (top of the series) unless noted
Summary of the method: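 Fluorescence intensity from LiveBLAzer B/G FRET substrate (2 h, room temperature) reports beta-lactamase expression driven by the glucocorticoid response element in GR-bla HeLa cells after 18 h compound exposure at 37 C.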

[18] = qHTS assay for small molecule disruptors of the mitochondrial membrane potential (AID 720635); also: potency is read from the fitted curve at half-maximal effect
Summary of the method: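 Mitochondrial membrane potential tracked with Mito-MPS dye, red aggregates (ex 540/em 590 nm) against green monomers (ex 490/em 535 nm). Compound treatment 1 hr at 37C, dye 30 min in HepG2.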

[19] = qHTS assay for small molecule agonists of the p53 signaling pathway - cell viability (AID 651633; calls by dose curve;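 also: p53RE-bla HCT reporter cells with a stable beta-lactamase p53 reporter; nearly all actives have a fitted effect of over 30% in size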)
Summary of the method: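 Viability counter-read: CellTiter-Glo luminescence (30 min, room temperature) in the same p53RE-bla plates. These plates had been exposed to compounds for 16 h at 37 C.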
% is scaled to controls: 0 for no effect and ±100 for the full control effect.

Glucocorticoid receptor (Homo sapiens), sequence (P04150 whole entry, looked up): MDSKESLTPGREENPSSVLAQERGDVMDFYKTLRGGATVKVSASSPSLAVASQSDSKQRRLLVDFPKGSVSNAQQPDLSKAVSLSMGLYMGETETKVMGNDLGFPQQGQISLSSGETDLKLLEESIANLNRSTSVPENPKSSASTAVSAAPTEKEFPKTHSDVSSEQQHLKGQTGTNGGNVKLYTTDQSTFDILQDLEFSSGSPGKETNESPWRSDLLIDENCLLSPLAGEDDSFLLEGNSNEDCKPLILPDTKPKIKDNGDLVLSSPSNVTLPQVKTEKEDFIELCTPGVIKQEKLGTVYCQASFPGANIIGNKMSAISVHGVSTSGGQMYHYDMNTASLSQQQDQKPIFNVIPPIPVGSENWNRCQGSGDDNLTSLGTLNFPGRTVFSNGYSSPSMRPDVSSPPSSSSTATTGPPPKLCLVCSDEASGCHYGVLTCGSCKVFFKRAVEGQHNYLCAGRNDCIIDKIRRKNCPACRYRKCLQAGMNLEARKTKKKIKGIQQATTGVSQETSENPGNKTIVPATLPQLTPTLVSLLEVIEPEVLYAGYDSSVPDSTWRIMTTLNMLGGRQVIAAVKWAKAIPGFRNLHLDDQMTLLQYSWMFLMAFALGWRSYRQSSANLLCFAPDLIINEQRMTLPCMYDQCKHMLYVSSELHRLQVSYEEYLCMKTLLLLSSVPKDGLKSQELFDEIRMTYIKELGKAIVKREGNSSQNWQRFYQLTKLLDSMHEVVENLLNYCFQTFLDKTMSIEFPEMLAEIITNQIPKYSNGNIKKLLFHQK

CCCCCCCCCCCCCCOS(=O)(=O)O
inactive: Potency [1] | Potency [2] | Potency [3] | outcome [4] | Potency [5] | outcome [6] | outcome [7] | outcome [8] | Potency [9] | Potency [10] | outcome [11] | Potency [12] | Potency [13]

CC(C)(CO)[N+](=O)[O-]
inactive: Potency [1] | Potency [14] | Potency [2] | Potency [15] | Potency [3] | outcome [4] | Potency [5] | outcome [6] | outcome [7] | Potency [9] | Potency [10] | outcome [11] | Potency [12] | outcome [16] | Potency [17] | Potency [13]

C=CCOc1ccccc1OCC(O)CNC(C)C (stereo not given)
inactive: Potency [1] | Potency [2] | fluorescence, relative to Rose Bengal [15] -0.0179% [at 18.6 µM] | fluorescence, % of fluorescein control [3] 0.095% [at 18.6 µM] | fluorescence, % of triamterene [4] 0.0129% [at 18.6 µM] | fluorescence, % of fluorescent control [5] 0.157% [at 18.6 µM] | fluorescence, % of fluorescein [6] -0.0095% [at 18.6 µM] | fluorescence, % of fluorescent control [7] 0.179% [at 18.6 µM] | fluorescence, % of fluorescent control [9] 0.179% [at 18.6 µM] | fluorescence, % of Rose Bengal [10] 0.264% [at 18.6 µM] | fluorescence, % of fluorescent control [11] -0.0059% [at 18.6 µM] | fluorescence, % of fluorescein control [12] 0.0052% [at 18.6 µM] | fluorescence, % of fluorescent control [16] -0.0332% [at 18.6 µM] | Potency [13]

CC[N+](C)(CC)CCOC(=O)C(O)(c1ccccc1)C1CCCCC1 (stereo not given)
inactive: Potency [1] | Potency [14] | Potency [2] | Potency [18] | Potency [15] | Potency [3] | Potency [5] | outcome [6] | outcome [7] | outcome [8] | Potency [10] | outcome [11] | outcome [16] | Potency [13]

CCCCCCCCCCCCCCCCOS(=O)(=O)O
inactive: Potency [1] | Potency [14] | Potency [2] | Potency [15] | Potency [3] | outcome [4] | Potency [5] | outcome [6] | outcome [7] | outcome [8] | Potency [10] | outcome [11] | Potency [12]

OCCN1CCN(CCCN2c3ccccc3C=Cc3ccccc32)CC1
inactive: Potency [1] | Potency [2] | Potency [15] | Potency [3] | outcome [4] | Potency [5] | outcome [6] | outcome [7] | outcome [8] | Potency [10] | outcome [11] | Potency [12] | outcome [16] | Potency [17]

Cc1cccc(Nc2ccccc2)c1
active: Potency [18] 43.3 µM
inactive: Potency [19] | Potency [14] | Potency [2] | Potency [15] | Potency [3] | outcome [4] | Potency [5] | outcome [6] | outcome [7] | outcome [8] | Potency [10] | outcome [11] | Potency [12] | outcome [16]

COc1cccc(N(C)C(=S)Oc2ccc3c(c2)CCCC3)n1
active: Potency [18] 29.8 µM
inactive: Potency [15] | Potency [3] | outcome [4] | Potency [5] | outcome [6] | outcome [7] | outcome [8] | Potency [9] | Potency [10] | outcome [11] | Potency [12] | outcome [16]

CC(C)C[C@H]1C(=O)N2CCC[C@H]2[C@]2(O)O[C@](NC(=O)[C@@H]3C=C4c5cccc6[nH]c(Br)c(c56)C[C@H]4N(C)C3)(C(C)C)C(=O)N12
inactive: Potency [1] | Potency [2] | Potency [15] | Potency [3] | outcome [4] | Potency [5] | outcome [6] | outcome [7] | outcome [8] | Potency [9] | Potency [10] | outcome [11] | Potency [12] | Potency [17]
active: Potency [18] 10.6 µM and 8.23 µM

Cc1cccc(C)c1OCC(=O)N[C@@H](Cc1ccccc1)[C@@H](O)C[C@H](Cc1ccccc1)NC(=O)[C@H](C(C)C)N1CCCNC1=O
inactive: Potency [1] | Potency [2] | Potency [15] | Potency [3] | outcome [4] | Potency [5] | outcome [6] | outcome [7] | outcome [8] | Potency [9] | Potency [10] | outcome [11] | Potency [12] | outcome [16] | Potency [17]
active: Potency [14] 26.6 µM | Potency [13] 23.9 µM

C=CC(=O)OCCOCCOCCOCCOC(=O)C=C
inactive: Potency [19] | Potency [2] | Potency [18] | Potency [15] | Potency [3] | outcome [4] | Potency [5] | outcome [6] | outcome [7] | outcome [8] | Potency [10] | outcome [11] | Potency [12] | outcome [16] | Potency [17]

O=C(O)c1ccc(S(=O)(=O)O)cc1C(=O)O
inactive: Potency [1] | Potency [2] | Potency [15] | Potency [3] | outcome [4] | Potency [5] | outcome [6] | outcome [7] | outcome [8] | Potency [9] | Potency [10] | outcome [11] | outcome [16]

CO[C@@H]1[C@H](OC(=O)/C=C/C=C/C=C/C=C/C(=O)O)CC[C@]2(CO2)[C@H]1[C@@]1(C)O[C@@H]1CC=C(C)C
inactive: Potency [1] | Potency [14] | Potency [2] | Potency [3] | Potency [5] | outcome [7] | outcome [8] | Potency [9] | Potency [10] | outcome [11] | Potency [12] | outcome [16] | Potency [17]

From PubChem BioAssay (Tox21)
